In the library only some 1.3% were active in any assay of this set; here they are far more common.
PKA-R1A activ: activates the PKA-R1A holoenzyme complex. AID 504707. P00514+P68181. hit rate 0.083% among 340,000. PKA-R1A dissociation, Cy5-IP20 fluorescence polarization; scaled: DMSO 0%, 113 µM cGMP 100%. activation, % at 11.4 µM;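 active means percent activation above the mean of all tested compounds plus 3 SD, cut at about 19% in these data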;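 further: higher means more PKAc released from R1A so a rise in polarization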
Rpn11 inh: inhibitors of human proteasome Rpn11; hit rate 0.59% among 360,000; calls only at 20 µM; human 26S proteasome, Ub4-pepOG fluorescence polarization; 20S core pre-blocked with epoxomicin;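 active means inhibition at 20 µM, scaled to each plate's controls, above about 33%, limit read from the data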
Neddylation inh: cullin neddylation inhibition; P61081+Q13564; TR-FRET cullin neddylation, biochemical; inhibition, % at 25 µM; hit rate 0.58% among 360,000; AID 651699; in the data active means inhibition above about 36%
PKA-R2B activ: PKA-R2B complex activation. PKA-R2B holoenzyme dissociation, Cy5-IP20 fluorescence polarization; R2B truncated from residue 108, S112A mutant; 0% DMSO only, 100% 113 µM cGMP. activation, % at 11.4 µM. hit rate 0.079% among 340,000;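 active means activation above a cutoff set at the mean over all compounds plus 3 SD, cut at about 18% in these data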;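 further: higher means more holoenzyme dissociation and a rise in polarization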
Target sequence (P31323 whole entry, looked up, other chains not shown, the tested form may be a part): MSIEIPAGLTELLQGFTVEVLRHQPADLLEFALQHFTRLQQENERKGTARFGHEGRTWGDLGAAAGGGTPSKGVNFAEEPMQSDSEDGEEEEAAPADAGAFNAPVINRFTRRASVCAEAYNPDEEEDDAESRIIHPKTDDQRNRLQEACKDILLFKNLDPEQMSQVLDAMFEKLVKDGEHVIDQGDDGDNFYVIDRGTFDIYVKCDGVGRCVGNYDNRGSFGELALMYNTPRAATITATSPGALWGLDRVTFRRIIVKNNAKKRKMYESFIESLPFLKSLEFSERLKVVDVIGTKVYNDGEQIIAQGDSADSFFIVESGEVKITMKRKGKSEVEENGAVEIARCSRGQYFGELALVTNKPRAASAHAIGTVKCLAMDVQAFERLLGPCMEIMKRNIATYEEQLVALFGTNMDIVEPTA
A number is an active result; i = inactive; nt = no result given; + = active, no number.

SMILES	PKA-R1A activ	Rpn11 inh	Neddylation inh	PKA-R2B activ
Cc1ccc(N2C(=O)c3ccc(C(=O)N4CCN(Cc5ccccc5)CC4)cc3C2=O)cc1	i	i	i	i
CC(C)(C)NC(=O)C(c1ccncc1)n1c(=O)c(-c2ccco2)nc2ccccc21 (stereo not drawn)	nt	nt	40	nt
CCN1/C(=C/c2ccc3cc(C)ccc3[n+]2CC)Sc2ccccc21	i	nt	i	i
Cc1cccc(NC(=O)CSCC(=O)NCc2ccco2)c1	i	i	i	i
COc1ccc(S(N)(=O)=O)cc1C(=O)N(C)CC(=O)Nc1ccc(N2CCOCC2)cc1	i	i	i	i
CC1(C)CC(=O)C=C(c2cccc(Br)c2)C1	i	i	i	i
Nc1cc(N)cc(-c2nc3ccccc3[nH]2)c1	i	i	41	i
O=C(NC(=S)NNC(=O)c1cnccn1)c1ccc(Cl)cc1	i	i	55	i
Cc1ccc2c(c1)COc1c3ccc(C(=O)N[C@@H](CO)C(C)C)cc3nn1-2	i	i	nt	i
CN1CCc2c(sc3c2C(=O)NC(c2ccco2)N3)C1 (stereo not drawn)	i	i	i	i
Cc1noc(C)c1COc1ccc(C(=O)OCC(=O)Nc2ccc(C(=O)N(C)C)cc2)cc1	i	i	i	i
COC(=O)C1=CN(c2ccc(OC)cc2)C=C(C(=O)OC)C1c1cc(OC)c(OC)cc1OC	i	i	59	i
CCOC(=O)C1CCCN(C2=NC(=O)/C(=C/c3ccc(OC)c(OC)c3)S2)C1 (stereo not drawn)	i	i	i	i
Cc1ccc(S(=O)(=O)N2CCCCC2CCNC(=O)C(=O)NCc2ccccc2)cc1 (stereo not drawn)	i	i	i	i
O=C(NC1CCCC1)c1cc2c(=O)n3ccccc3nc2s1	i	i	nt	i
CC(C)Oc1ccc(C(=O)N/N=C/c2ccc(-c3ccc(S(=O)(=O)Nc4ncccn4)cc3)o2)cc1	i	i	48	i
c1ccc(-c2nc3ccccc3[nH]2)cc1	i	i	i	i
Fc1ccc2c(c1)C(c1ccc(N3CCOCC3)cc1)=NNC(c1cccs1)=N2	i	+	41	i
Cc1cc(=O)oc2cc(NC(=O)C(C)N3C(=O)C4CCCCC4C3=O)ccc12 (stereo not drawn)	i	i	73	i
Cc1cc2sc3nc(=O)n(-c4ccccc4)c(=O)n3c2cc1C	i	i	i	i
COc1ccc(/C(C)=N/NC(=O)c2cccc(S(=O)(=O)N3CCCC3)c2)c(O)c1	i	i	49	i
CCCNC(=O)c1nc(C)n(-c2cc(Cl)ccc2Cl)n1	i	i	i	i
O=C(CCC(=O)N1CCSc2ccccc21)NCCc1ccccc1	i	i	i	i
Cn1c2ccccc2c2cc(/C=N/NC(=O)c3cc(O)ccc3O)ccc21	i	i	52	i
O=C(COC(=O)c1ccc([N+](=O)[O-])cc1)Nc1ccccc1C(=O)NC1CC1	i	i	i	i
SMILES	PKA-R1A activ	Rpn11 inh	Neddylation inh	PKA-R2B activ
Nc1c(C(=O)NCc2ccco2)c2nc3ccccc3nc2n1CCc1ccc(F)cc1	i	+	nt	i
O=C(Nc1nc2cc3c(cc2s1)OCO3)c1ccco1	i	i	nt	i
CCC(C)(C)C1CCc2c(sc(NC(=O)c3ccccc3C(=O)O)c2C#N)C1 (stereo not drawn)	i	i	69	i
C#CCOCCOCCOCCNc1nc(N2CCN(C(=O)CCCCCCCCCCNC(=O)[C@H](CCCCN)n3cc(CCO)nn3)CC2)nc(N2CCN(C(=O)CCCCCCCCCCNC(=O)[C@H](CCCN=C(N)N)n3cc(C[C@@H](C)CC)nn3)CC2)n1	i	+	i	i
O=C(Nc1cccc(C(=O)NC2CC2)c1)c1ccccc1	i	i	i	i
COc1cccc(OC)c1CNC(=O)CCSCc1ccccc1F	i	i	i	i
C=Cc1ncc(OC)c2c1[nH]c1ccccc12	i	i	58	i
COC(=O)/C(C#N)=C/c1ccc(-c2ccc(S(N)(=O)=O)cc2)o1	i	i	i	i
CC(c1nnc(SCC(=O)Nc2cccnc2Cl)n1Cc1ccccc1)N(C)C (stereo not drawn)	i	i	i	i
COC(=O)c1c(N)[nH]c(C(=O)c2ccccc2)c1-c1ccccc1Br	nt	nt	i	nt
COCCNC(=O)c1ccc2c3n(nc2c1)-c1ccc(C)cc1CO3	i	i	52	i
Cc1ccc(S(=O)(=O)N2CCN(C(=O)CC(C)n3cncn3)CC2)cc1C (stereo not drawn)	i	i	i	i
Cc1c(Cl)cccc1NC(=O)CCC(=O)NNC(=O)c1ccco1	i	i	i	i
O=S(=O)(c1cccs1)N1CN(Cc2cccs2)c2nc3ccccc3nc21	i	i	41	i
COc1ccc(CNC(=O)CN(C(=O)CCC(=O)Nc2nccs2)c2cccc(C)c2)cc1	i	i	i	i
CC(C(=O)NCCCc1ccccc1)c1ccc([N+](=O)[O-])cc1 (stereo not drawn)	i	i	i	i
CN(C)c1ccc([C@@H]2[C@@H]([N+](=O)[O-])[C@H]3C=Cc4ccccc4N3[C@H]2C(=O)c2ccc(Cl)cc2)cc1	i	+	i	i
N#CC1=C(N)SC(N)=C(C#N)C1c1ccc([N+](=O)[O-])cc1	i	+	i	i
O=C1c2c(O)ccc(O)c2C(=O)c2c(NCCNCCO)ccc(NCCNCCO)c21	i	+	i	i
Oc1cc(O)cc(/C=C/c2ccc(O)c(O)c2)c1	i	i	60	i
C/C(=N\Nc1ccc([N+](=O)[O-])cc1)c1ccc(N2CCOCC2)cc1	i	i	i	i
CC(=O)Oc1c(-c2ccco2)oc2ccccc2c1=O	i	i	46	i
CC(C)OC(=O)/C(C#N)=C/c1ccc(-c2ccc(SC(F)F)cc2)o1	i	+	nt	i
CCOc1ccc(C(=O)CC(C(=O)O)N2CCCCC2)cc1 (stereo not drawn)	i	i	i	19
CCN(CC)S(=O)(=O)c1ccc(O)c(NC(=O)c2cc(-c3cc(OC)c(OC)c(OC)c3)nc3ccccc23)c1	i	i	38	i
SMILES	PKA-R1A activ	Rpn11 inh	Neddylation inh	PKA-R2B activ
O=C(COC(=O)COc1ccc(Cl)cc1Cl)NC1CCS(=O)(=O)C1 (stereo not drawn)	i	i	i	i
Fc1ccc2[nH]c3c(NCc4ccccc4)ncnc3c2c1	i	i	52	i
O=C(Nc1nc2cc3c(cc2s1)OCCO3)c1ccco1	i	i	43	i
Cc1cn(-c2cc(NC(=O)c3ccc(C)c(NC(=O)c4cccc(-c5cn[nH]c(=O)c5)c4)c3)cc(C(F)(F)F)c2)cn1	i	+	i	i
CC(=O)N(C)c1cccc(-c2ccc3nnc(C)n3n2)c1	i	i	53	i
COc1ccc(/C=C2/SC(=S)N(c3ccc(S(=O)(=O)Nc4nccs4)cc3)C2=O)cc1	i	i	80	i
OC[C@@H]1CN(Cc2ccc(Cl)cc2)C[C@H](n2cnc3c(Nc4ccccc4)ncnc32)O1	nt	i	47	nt

Screens as filed in PubChem.
